Shown are actives, neighbours in structure and some others; about 1.3% of the full set was active somewhere.
Cardiac RTF inh – cardiac RTF calcium sensitivity inhibitors, primary screen, biochemical, IANBD-TnC fluorescence, EC70 calcium; Troponin I, cardiac muscle (Homo sapiens) + Troponin T, cardiac muscle (Homo sapiens) + …; IANBD-labeled cardiac RTF, Ca2+ fluorescence; inhibition, % at 7.15 µM; 0.12% of 340,000 active;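 active = inhibition above the mean inhibition of all tested compounds plus 3 SD, cut at about 17% in these data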;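 also: assay run at fixed EC70 calcium of 1.6 mM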
Keap1 Nrf2 FP – Keap1-Nrf2 protein-protein interaction inhibitors, primary screen, biochemical, fluorescence polarization, single point | AID 504523, 2011 | inhibition, % at 9.4 µM | Kelch-like ECH-associated protein 1 (Homo sapiens), Q14145 | 0.15% of 340,000 active | Keap1 Kelch-Nrf2 peptide fluorescence polarization, 1536-well; in the data active = inhibition above about 12%; inconclusive = no clear call, values can overlap the other calls; inactive = below about 7.3%;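 also: human Keap1 Kelch domain with fluorescein labeled Nrf2 9mer peptide probe; 0% = neutral control wells and 100% = peptide positive control; higher means more block of Keap1 binding to Nrf2 peptide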
Target sequence (Q14145 whole entry, looked up, the tested form may be a part): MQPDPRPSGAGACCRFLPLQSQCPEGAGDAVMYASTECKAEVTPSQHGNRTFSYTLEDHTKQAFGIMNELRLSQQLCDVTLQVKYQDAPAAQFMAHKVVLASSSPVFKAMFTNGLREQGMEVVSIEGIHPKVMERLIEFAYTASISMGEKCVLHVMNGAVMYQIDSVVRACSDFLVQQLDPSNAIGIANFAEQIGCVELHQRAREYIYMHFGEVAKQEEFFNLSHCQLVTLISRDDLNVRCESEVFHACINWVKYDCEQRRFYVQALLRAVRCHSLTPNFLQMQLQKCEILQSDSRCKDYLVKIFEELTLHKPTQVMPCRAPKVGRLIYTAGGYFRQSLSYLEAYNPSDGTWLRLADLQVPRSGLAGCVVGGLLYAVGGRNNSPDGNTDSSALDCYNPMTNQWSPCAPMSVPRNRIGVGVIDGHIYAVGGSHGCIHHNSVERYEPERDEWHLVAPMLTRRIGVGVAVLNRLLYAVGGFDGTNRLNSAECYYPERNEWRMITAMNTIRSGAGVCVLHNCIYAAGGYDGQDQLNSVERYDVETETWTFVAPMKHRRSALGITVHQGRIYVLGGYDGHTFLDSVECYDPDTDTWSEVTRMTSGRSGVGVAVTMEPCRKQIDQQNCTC
C-LANA FP – inhibitors of KSHV C-LANA binding to DNA, primary screen, biochemical, fluorescence polarization, FAM-LBS DNA, MBP-C-LANA, single point. Kaposi's sarcoma herpesvirus LANA C-terminal domain (residues 932-1162) DNA binding. inhibition, % at 9 µM. 0.078% of 340,000 active. AID 504423, 2011;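 active = highest replicate inhibition at or above 60% at 9 µM, even if other replicates fall short; inactive = all replicates below 60% inhibition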;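 also: 0% = neutral control wells and 100% = 4 µM acridine orange control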
CRFR2-BP ag – agonists of CRF-BP/CRF-R2 complex, primary screen, cell-based, HEK293, calcium dye fluorescence, uHTS; CRF-binding protein / CRF receptor 2 complex (human); calcium dye fluorescence (FLIPR); percent of saturating CRF peptide response; activation, % at 13.2 µM; AID 588473, 2011; 0.46% of 350,000 active;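 active = activation of at least 50%, plus an integration ratio under a set limit after plate pattern correction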;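 also: plate controls were neutral control wells without compound for no effect and CRF at EC100 for full effect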
CRFBP-R2 block – antagonists of CRF-BP/CRF-R2 complex, primary screen, cell-based, HEK293, calcium dye fluorescence, uHTS; CRF-induced calcium fluorescence; inhibition, % at 11.8 µM; 0.59% of 350,000 active; AID 588475, 2011;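 active = inhibition of the ligand-induced calcium signal above about 50% at the single tested concentration, limit read from the data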
cardiac RTF act – cardiac RTF calcium sensitivity activators, primary screen, biochemical, IANBD-TnC fluorescence, EC20 calcium; Troponin I, cardiac muscle (Homo sapiens) + Troponin T, cardiac muscle (Homo sapiens) + …; IANBD-labeled TnC RTF fluorescence at EC20 calcium; 0% EC20 calcium, 100% full calcium; activation, % at 7.2 µM; 0.24% of 340,000 active;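 active = activation above the mean over all tested compounds plus 3 SD, cut at about 30% in these data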;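 also: rise in fluorescence read as greater calcium sensitivity of cardiac thin filaments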
An asterisk follows results filed as active; i = inactive; ? = inconclusive; / = no result shown.

SMILES	Cardiac RTF inh	Keap1 Nrf2 FP	C-LANA FP	CRFR2-BP ag	CRFBP-R2 block	cardiac RTF act
COc1ccc(N=C2S/C(=C\c3ccc(OCC(=O)O)cc3)C(=O)N2CCc2c[nH]c3ccccc23)cc1	5	-5	1	2	25	-8
O=Cc1ccc(N2CCCC2)c([N+](=O)[O-])c1	-11	-1	0	-2	6	8
O=c1c2ccccc2nc2n1C(CBr)CS2 (centres undefined)	-11	-53	-1	-1	4	-1
C=CCN1C=CC(=CC=C(C#N)C#N)C=C1	-46	-118	-30	67*	-54	44*
Cc1ccc(NC(=O)c2cc3ccccc3oc2=N)cc1	6	0	0	5	0	10
CS(=O)(=O)N(Cc1ccccc1)c1ccc(C(=O)N2CCOCC2)cc1	-1	0	0	123*	-50	4
CN1C(=O)NC(c2ccccc2)C2=C1CN(CCc1ccccc1)C2=O (centres undefined)	-1	-2	0	0	125*	1
Cc1cc(=O)[nH]c(SCC(=O)Nc2ccc(Br)cc2)c1C#N	-13	2	2	67*	63*	-1
COC(C(=O)Nc1ccc(F)cc1)c1ccccc1 (centres undefined)	-1	3	-1	0	91*	-11
CCCCCC(=O)NC(=S)Nc1ccc(Cl)cn1	-26	-3	0	1	-33	1
CC1(c2ccccc2)NC(=O)N(CC(=O)Nc2ccc3c(c2)OCO3)C1=O (centres undefined)	-3	-3	3	-2	-1	0
COc1ccc(C(Nc2cccc([N+](=O)[O-])c2)P(=O)(OC(C)C)OC(C)C)cc1 (centres undefined)	-6	-2	0	1	-9	5
Cc1nc2c(=O)[nH]c(=S)[nH]c2[nH]c1=O	2	?	103*	2	2	-13
C=C1CCC[C@]2(C)C[C@H]3OC(=O)C(CNC(C)(CO)CO)[C@H]3CC12 (some centres undefined)	-3	-3	-1	0	86*	2
Cc1noc(NS(=O)(=O)c2ccc(N/C=C\C(=O)c3cccc4ccccc34)cc2)c1C	6	-5	7	-4	56*	-4
COc1ccc(Nc2nnc(SCC(=O)c3cc4ccccc4o3)s2)cc1	-13	0	-1	0	10	-2
COC(=O)c1ccc(CSc2nc3c(c(=O)n2-c2ccc(Br)cc2)SCC3)o1	0	1	-1	-1	61*	0
Cc1ccc(S(=O)(=O)/N=C(/Nc2ccc([N+](=O)[O-])cc2[N+](=O)[O-])c2ccccc2)cc1	-9	5	0	1	67*	-5
CN(C(=O)c1cccc(NC(=O)Cc2cccc(NC(=O)C3CCN(C(=O)C4CCCCC4)CC3)c2)c1)C1CCC1	-2	0	0	-1	11	4
O=C(CCN1C(=O)/C(=C/c2ccco2)SC1=S)Nc1ccc(C(=O)O)c(O)c1	0	-3	88*	0	-6	-6
CCN1/C(=C/C(C)=C/c2sc3ccccc3[n+]2CC)Sc2ccccc21	2	-26	-27	1	-16	-2
Cc1ccc2nc3c(cc(C(=O)NC4CCCC4)c(=N)n3C3CCCCC3)c(=O)n2c1	-2	-3	-1	3	-7	4
Cc1c(C(c2ccccc2)c2c(C)n(C)n(-c3ccccc3)c2=O)c(=O)n(-c2ccccc2)n1C	-6	-4	0	-3	13	-2
N#C/C(=C\c1ccc(O)c(O)c1)C(=O)c1ccc(O)c(O)c1	2	-23	69*	5	-53	-11
Cc1cc(C)nc(/N=C(\N)Nc2ccc(OCc3ccccc3)cc2)n1	-11	2	-3	124*	14	3
SMILES	Cardiac RTF inh	Keap1 Nrf2 FP	C-LANA FP	CRFR2-BP ag	CRFBP-R2 block	cardiac RTF act
CCC1CCCCN1C(=O)COc1ccc(F)cc1 (centres undefined)	-5	-1	0	-1	14	3
COc1cccc(NC(=O)CSc2ccc(-c3ccco3)nn2)c1	1	-7	-2	0	5	2
CC(C)CCN1C(Nc2ccccc2)=NC[C@@H]1CC(C)C	-1	3	-2	-2	1	3
O=C(NCCO)c1c(O)c2cccc3c2n(c1=O)CC3	-13	-8	-2	8	56*	9
O=C1c2cccc3c(N4CCCCC4)ccc(c23)C(=O)N1c1ccccn1	-26	0	7	16	-9	9
Cc1c(N2C(=O)C3C4C=CC(C5CC45)C3C2=O)c(=O)n(-c2ccccc2)n1C (centres undefined)	-5	-4	-2	-1	115*	-10
CCC(=O)c1ccc(OCC(=O)NCCCN2CCOCC2)cc1	-24	-2	0	1	52*	-4
CN1C/C(=C\c2ccc(N3CCOCC3)cc2)C(=O)/C(=C/c2ccc(N3CCOCC3)cc2)C1	-10	-7	3	66*	-85	16
COc1ccc(C)cc1S(=O)(=O)N1CCN(S(=O)(=O)c2cc(C)ccc2OC)CC1	0	-3	1	-6	54*	4
CCOc1ccc(CCNC(=O)COC(=O)Cn2cnc3c2c(=O)n(C)c(=O)n3C)cc1OCC	0	-1	0	0	1	7
COC(=O)c1ccccc1NC(=O)CSc1nc(C)cc(C)n1	1	-1	0	0	34	6
CC(=O)N/N=C/c1cc(C(C)(C)C)cc(/C=N/NC(C)=O)c1O	/	8	8	77*	-66	/
Cc1ccc(OCc2cc(C(=O)N3CCCC(C)C3)no2)cn1 (centres undefined)	/	/	/	0	-13	/
COc1ccc(NC(=O)Nc2ccc(O)c3ccccc23)cc1	/	/	/	-5	50*	/
O=c1oc2c3c4c(cc2c(C(F)(F)F)c1CCN1CCOCC1)CCCN4CCC3	-68	0	6	708	i	70*
O=C(O)c1cccc2c1C(=O)c1ccc(N3CCCC3)cc1S2(=O)=O	-42	-32	8	17	-4	36*
NC(=S)N/N=C\c1ccccc1OCc1ccccc1	0	-5	-1	-3	37	1
